From PubChem BioAssay
Shown are actives, neighbours in structure and some others; about 12% of the full set was active somewhere.
JMJD2A Tudor: blocks the human JMJD2A Tudor domain | O75164 | AlphaScreen JMJD2A-Tudor / H3K4me3 peptide binding | Potency, µM (highest dose often 114 µM), for inactives: at the top dose activity change, negative = inhibition, usual class: inhibitors | 390,000 compounds, 4.4% hits; also: % is scaled to controls: 0 for no effect and ±100 for the full control effect; nearly all actives have a fitted effect of over 50% in size
HP1b chromo inh: inhibitors of HP1-beta chromodomain binding to methylated histone tails; AlphaScreen HP1-beta / biotin-H3K9me3 peptide binding; 390,000 compounds, 0.56% hits; Potency, µM (series often up to 114 µM), for inactives: at the highest dose activity change, negative = inhibition, most hits filed as inhibitors; P83916; AID 540317; also: nearly all actives have a fitted effect of over 70% in size
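AlphaScreen: HP1-beta (50 nM) preformed 30 min with biotin-H3(1-18)K9me3 peptide (50 nM) in PBS pH 7.4, 0.01% Tween-20. Compound added for 30 min at RT, then streptavidin donor/nickel chelate acceptor beads (10 ug/mL) for 30 min.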
BAZ2B block: inhibitors of human BAZ2B bromodomain; Potency, µM (series often up to 114 µM), inactives show top-dose activity change, negative = inhibition, most hits filed as inhibitors; 360,000 compounds, 4.4% hits; AlphaScreen BAZ2B-H3K14Ac peptide displacement; AID 504333; also: % is scaled to controls: 0 for no effect and ±100 for the full control effect; nearly all actives have a fitted effect of over 60% in size
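BAZ2B 50 nM plus b-H3(5-23)K14Ac 50 nM, PBS pH 7.4/0.01% Tween-20, 30 min RT; compound added (max 110 uM), 30 min RT; streptavidin donor/Ni-chelate acceptor beads 10 ug/mL final, 20 min dark; AlphaScreen read.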
PLK1 PBD block: PLK1 (human) polo-box domain binding inhibition; Plk1 PBD binding of FITC phosphopeptide, fluorescence polarization; Potency, µM, inactives show max response, negative = inhibition, usual class: inhibitors; 360,000 compounds, 2.8% hits; AID 720504; also: series mostly up to about 57 µM; % is scaled to controls: 0 for no effect and ±100 for the full control effect; nearly all actives have a fitted effect of over 65% in size
Target sequence (P53350 whole entry, looked up, the tested form may be a part): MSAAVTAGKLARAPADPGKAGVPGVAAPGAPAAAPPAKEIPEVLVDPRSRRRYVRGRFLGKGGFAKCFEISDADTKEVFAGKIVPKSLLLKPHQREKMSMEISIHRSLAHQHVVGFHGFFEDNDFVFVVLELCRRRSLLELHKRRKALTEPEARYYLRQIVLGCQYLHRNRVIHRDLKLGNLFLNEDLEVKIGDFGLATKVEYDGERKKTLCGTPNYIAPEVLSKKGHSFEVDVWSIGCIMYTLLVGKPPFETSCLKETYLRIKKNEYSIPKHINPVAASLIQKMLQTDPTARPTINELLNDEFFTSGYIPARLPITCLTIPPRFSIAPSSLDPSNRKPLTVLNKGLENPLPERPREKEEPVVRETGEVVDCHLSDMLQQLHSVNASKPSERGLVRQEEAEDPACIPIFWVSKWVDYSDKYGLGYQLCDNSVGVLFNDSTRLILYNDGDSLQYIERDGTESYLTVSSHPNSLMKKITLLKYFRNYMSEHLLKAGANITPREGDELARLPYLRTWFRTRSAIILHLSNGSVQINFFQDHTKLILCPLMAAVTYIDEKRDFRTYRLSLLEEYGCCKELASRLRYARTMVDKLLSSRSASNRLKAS
Sfp PPTase inh: Sfp phosphopantetheinyl transferase inhibition | Potency, µM, for the others: largest response in the series, negative = inhibition, usual class: inhibitors | 310,000 compounds, 3.5% hits | Q9F4F7 | Biochemical Sfp PPTase activity, qHTS;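 also: the enzyme is Sfp with the accession as filed and its product quenches rhodamine fluorescence; 0% = enzyme reaction without inhibitor and -100% = no enzyme wells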
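Step 1, compound plus 15 nM Sfp-PPTase, 15 min, room temperature. Step 2, add rhodamine-CoA (5 uM) and BHQ-2-YbbR (12.5 uM). Step 3, read 525/598 nm fluorescence at 0 and 30 min.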
G9a block: blocks human histone lysine methyltransferase G9a. Q96KQ7. AID 504332. G9a H3K9 monomethylation, AlphaScreen, 2 h. 350,000 compounds, 8.8% hits. Potency, µM (top dose mostly 102 µM), without a hit: top-dose activity, negative = inhibition, actives largely listed as inhibitors; also: % is scaled to controls: 0 for no effect and ±100 for the full control effect; nearly all actives have a fitted effect of over 75% in size
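G9a (20 nM) preincubated 15 min RT with compounds, then 500 nM biotinylated H3K9 peptide and 20 uM SAM added; 2 h RT reaction. Monomethyl-H3K9 product detected by AlphaScreen with anti-H3K9me1 antibody, streptavidin donor and anti-rabbit IgG acceptor beads.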
* marks the source's active call; other numbers are inactive results; ? = inconclusive; / = not tested or not shown; [ ] = dose if it differs, or a comment. Calls follow the shape of the dose curve; as a rule, active = well fitted curve in the direction sought with a large enough effect; inconclusive = small, poorly fitted or top-dose-only effect, or another doubt; inactive = no such curve, though single readings can be large; an effect the other way counts as inactive or inconclusive. Potency is read from the fitted curve at half-maximal effect.

SMILES	JMJD2A Tudor	HP1b chromo inh	BAZ2B block	PLK1 PBD block	Sfp PPTase inh	G9a block
O=C(Nc1cccc(Cl)c1)N1CC2CCCN2c2ccccc21 (stereo unspecified)	14µM*	?	18µM*	/	/	2.2µM*
COc1cccc(NC(=S)N(Cc2ccc(C(=O)O)cc2)Cc2ccc(OC)c(OC)c2)c1	-15%	28%	5%	-24%	6%	?
Cc1cc(C)n(-c2ccc(C(=O)OCC(=O)Nc3ccc([N+](=O)[O-])cc3)cc2)n1	-21%	20%	-28%	1%	8%	?
O=C(CCc1nc2ccccc2c(=O)[nH]1)Nc1cc(Cl)ccc1N1CCCC1	-7%	35%	6%	-1%	/	14µM*
Cc1cc2nc3c(=O)n(C4CCCCC4)c(=O)[nH]c3nc2cc1N	2%	3%	-23%	3µM*	2%	1.3µM*
CCOC(=O)c1c(-c2ccc(C)s2)csc1N	?	?	?	5.3µM*	11µM*	?
Cc1csc(SCC(=O)c2ccc(S(=O)(=O)N3CCOCC3)cc2)n1	56µM*	-10%	-7%	-21%	?	28µM*
N#CC1=C(Nc2ccccc2)SC=C(c2ccc(Cl)c(Cl)c2)N=C1N1CCOCC1	-20%	13%	?	-4%	-14%	4%[0.501 µM]
Cc1ccc(S(=O)(=O)N2CCC(C(=O)OCC(=O)NC3(C#N)CCCCC3)CC2)cc1C	-23%	1%	12%	1%	/	?
Cc1ccc(OCC(=O)NCCCNC(=O)c2ccccn2)cc1C	-5%	20%	0%	3%	6%	6%
CS(=O)(=O)N(CC(=O)NCc1ccccn1)Cc1ccc(Cl)cc1	11µM*	29%	?	-25%	2%	?
NS(=O)(=O)c1cccc(NC(=O)c2cc(-c3cccs3)nc3ccccc23)c1	-21%	24%	-35%	8%	10%	45µM*
COc1ccc(Cc2nnc(NC(=O)Cc3cccs3)s2)cc1OC	-35%[57.1 µM]	?	28µM*	?	-26%	?
C=CCc1cc(Cl)ccc1OCCNCCOC	1µM*	?	50µM*	-11%	-26%	?
CCCN(CCC)C1=CC(=[N+]2CCCC2)CC(C)(C)C1	?	-14%	-13%	-11%	-18%	1.8µM*
CCOC(=O)c1c(-c2ccc(-c3ccccc3)cc2)csc1NC(=O)C1C2CCC(O2)C1C(=O)O (stereo unspecified)	-14%[57.1 µM]	?	?	11µM*	50µM*	/
CCc1ccccc1NC(=O)CCS(=O)(=O)c1ccc(OC)cc1	89µM*	?	?	?	-16%	14µM*
N=C1/C(=C/c2ccc(OCc3ccccc3F)cc2)C(=O)N=C2SC(CC(=O)N3CCOCC3)=NN12	?	2%	-28%	38µM*	0%	4%
COc1ccccc1CN1CC[C@@]2(CCCN(C(=O)c3cnccn3)C2)C1	/	/	/	/	20%	-4%[12.7 µM]
CC(C)(C)c1n[nH]c(=S)n(N)c1=O	5µM*	-22%	?	-6%	?	9%[12.7 µM]
Cc1cc(N2CCN(C)CC2)nc2ccc(NC(=O)Nc3cccc(Cl)c3)cc12	-19%	11%	-5%[57.1 µM]	/	/	?
O=C(Cc1nnc(NC(=O)Nc2ccc(F)cc2)s1)NCc1ccccc1	-10%	25%	-24%	-3%	-5%	9%
COc1ccc(CCNC(=O)c2cc3c(-c4ccc(OC)c(OC)c4)nn(C)c3s2)cc1OC	-27%	18%	/	/	/	-26%[59 µM]
CCOC(=O)c1sc2nc(CC(=O)OC)nc(NCc3ccco3)c2c1C	?	-19%	?	-7%	-15%	-5%[12.7 µM]
CC(C)(Oc1ccc(Cl)cc1)C(=O)NCc1ccc(S(N)(=O)=O)cc1	-22%	3%	?	-5%	17%	45µM*
SMILES	JMJD2A Tudor	HP1b chromo inh	BAZ2B block	PLK1 PBD block	Sfp PPTase inh	G9a block
O=c1ncccn1[C@@H]1O[C@H](CO)[C@@H](O)[C@H]1O	/	/	/	/	7%	/
CCOC(=O)C1CCN(S(=O)(=O)c2ccc3c(c2)CCN3C(C)=O)CC1	12%	36%	-5%	-3%	20%	13%
COc1ccc(NC(=S)N(CCc2c(C)[nH]c3ccccc23)Cc2cccnc2)cc1	?	-16%	35µM*	-13%	2%	71µM*
COc1ccc(NC(=O)Cc2noc3ccc(C)cc23)cc1Cl	-10%	29%	-18%	/	/	2%[59 µM]
C#CCOCCOCCOCCNc1nc(OC)nc(N2CCN(C(=O)[C@H](CCC(=O)O)n3cc(C(N)CO)nn3)CC2)n1 (stereo partly specified)	79µM*	-12%	79µM*	7%	/	-6%[2.33 µM]
O=C(COC(=O)c1ccc(Cl)c(S(=O)(=O)N2CCCCC2)c1)NC1CCCCC1	/	/	/	3%	/	/
CCOC(=O)Cc1c(C)[nH]c(=S)[nH]c1=O	56µM*	20%	-13%	-10%	79µM*	-19%[59 µM]
Cc1ccccc1N=Nc1ccc(N=Nc2c(O)ccc3ccccc23)c(C)c1	/	/	/	/	14%	1.3µM*
CN(c1ccccc1)S(=O)(=O)c1cccc(NC(=O)C2=NNC(=O)CC2)c1	-2%	10%[57 µM]	/	-10%	/	/
COc1cc2c(c(O)c1OC)-c1c(cc(OC)c(OC)c1O)[C@@H](OC(=O)c1ccccc1)[C@@](C)(O)[C@@H](C)[C@@H]2OC(C)=O	/	/	50µM*	/	8%	14%[59 µM]
COc1ccc(/C=C(/NC(=O)c2ccccc2)C(=O)N2CCCC2)cc1	-9%	32%	0%	0%	13%	18%
O=C(O)CCC(=O)NNc1nc(-c2ccccc2)c2cc(Cl)ccc2n1	-11%	28%	-10%	-8%	0%	4%
Cc1cc(C)c(OCCN2CCOCC2)c(Cl)c1	28µM*	?	?	-4%	-12%	32µM*
CCCN(c1ccccc1F)S(=O)(=O)c1c[nH]c(C(=O)OC)c1	-11%	35%	-14%	1%	19%	0%
CC(C)c1ccc(-c2noc(SCC(=O)N3CCCCC3C)n2)cc1 (stereo unspecified)	40%	111%	1%	/	/	30%[59 µM]
CCc1c(C)nc2nncn2c1Nc1ccc(Cl)cc1	-9%	38%	-1%	/	/	-17%[59 µM]
O=C(COC(=O)CCc1nc2ccccc2c(=O)[nH]1)Nc1ccc2c(c1)OCO2	3%	41%	-17%	-8%	11%	56µM*
COc1ccc(S(=O)(=O)NCC(c2ccc(N(C)C)cc2)N2CCc3ccccc32)cc1F (stereo unspecified)	20µM*	?	11µM*	/	/	-23%[12.7 µM]
CCOc1ccc(C2=C(C(C)=O)Sc3nnc(C)n3N2C(C)=O)cc1	-17%	13%	-14%	/	/	?
CC(=O)Oc1cccc(/C=C2\C=C(c3ccc(C)cc3)OC2=O)c1	?	-4%	-15%	19µM*	-22%	?
O=c1c2cn[nH]c2nc(SCc2cc(=O)n3cc(Br)ccc3n2)n1-c1ccc(Br)cc1	-30%	-16%	-2%	21µM*	-3%	?
O=C(NN(C(=O)C1CC1)c1nc2ccccc2s1)C1CC1	-16%	1%	-39%	27µM*	-10%	?
